Data: PubChem BioAssay (Tox21)
Records with an inconclusive call do not appear. Unmarked numbers belong to inactive results. Calls come from the whole dose curve; as a rule, active = well fitted activation curve with a large enough effect in the repeat runs; inconclusive = weak or mixed curves, or effect the other way; inactive = no such curve, though single readings can be large or run the other way.

test: qHTS assay to identify small molecule agonists of the estrogen related receptor signaling pathway with the pleiotropic PPARgamma coactivator (PGC) from Tox21 10K library (AID 1224842); conditions: PGC/ERR reporter cell line, luciferase ONE-Glo, 18 h; series mostly up to 92.4 µM; activation: at the top concentration; note: nearly all actives have a fitted effect of over 15% in size
How it was run: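 PGC/ERR reporter cells (NTP line) were seeded 2,000 per well, rested 6 h at 37 C/5% CO2, then pin-dosed with compounds in DMSO for 18 h at 37 C; luciferase read by One-Glo luminescence after 30 min at room temperature.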
% is set by controls: 0 for no effect and ±100 for the full control effect.

Compound | activation
N#Cc1ccc(Cl)cc1 | -0.59%
O=C(O)C(F)(F)C(F)(F)C(F)(F)C(F)(F)C(F)(F)C(F)(F)C(F)(F)C(F)(F)C(F)(F)F | -0.321%
O=[N+]([O-])c1ccc(F)c([N+](=O)[O-])c1 | -18.4%
CCC(Cl)CCl (stereo unspecified) | -0.134%
CC(c1ccc(O)cc1)(c1ccc(O)cc1)c1ccc(O)cc1 | -24.5%
C=CC(=O)OCCCCO | 11.1%
ClP(Cl)(Cl)(Cl)Cl | -4.37%
O=[N+]([O-])c1cc(C(F)(F)F)cc([N+](=O)[O-])c1Cl | -4.69%
COc1cc(Cl)c(OC)cc1Cl | -0.479%
CCBr | 3.7%
ClCc1cccc(Cl)c1 | -0.488% [at 42.5 µM]
CCCCCCCCCCOC(=O)c1ccccc1C(=O)OCCCCCCCCCC | 1.31%
Cc1ccc2ccccc2c1 | 0.549%
C=CC(=O)OCC(C)O (stereo unspecified) | 11.8%
CN1C(=O)C(O)N=C(c2ccccc2)c2cc(Cl)ccc21 (stereo unspecified) | 0.157%
O=Cc1ccc(Cl)cc1Cl | 1.75%
